AC50 and outcome data for 15 compounds are collected here from PubChem BioAssay (EPA / NIEHS).

As a reminder, the AC50 is the concentration at which the activity in the assay is half-maximal.

For assay [1], the target named is human Dual Specificity Protein Phosphatase 3 (DUSP3), DUSP3 (gene 1845) (UniProt P51452). The assay can be described thus: NVS_ENZ_hDUSP3: NovaScreen (NVS) Enzymatic Assay for human Dual Specificity Protein Phosphatase 3 (DUSP3) (AID 2283152). The essentials: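 Cell-free assay with recombinant human DUSP3 and fluorogenic substrate, read by fluorescence intensity. Primary screen ran duplicate at 25 uM; actives followed up in concentration series; loss of signal versus DMSO scored.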
human Dual Specificity Protein Phosphatase 3 (DUSP3), DUSP3 (gene 1845), sequence (P51452 whole entry, looked up): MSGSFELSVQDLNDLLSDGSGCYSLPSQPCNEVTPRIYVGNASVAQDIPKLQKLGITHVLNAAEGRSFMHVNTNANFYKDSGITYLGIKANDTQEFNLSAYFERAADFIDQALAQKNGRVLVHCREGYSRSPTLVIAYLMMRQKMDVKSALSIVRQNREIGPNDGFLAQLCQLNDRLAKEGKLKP

For assay [2], the target named is human Esterase Plasma (ES), BCHE (gene 590) (UniProt P06276). The assay can be described thus: NVS_ENZ_hES: NovaScreen (NVS) Enzymatic Assay for human Esterase Plasma (ES) (AID 2283157). The essentials:
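Chemicals were added to plasma-extracted human enzyme in a cell-free format, and activity was read colorimetrically after 0.25 hour. Activity loss was referenced to DMSO; concentration-response top dose was 50 uM.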

Assay [3] addresses human Ephrin type-A Receptor 1 (EphA1), EPHA1 (gene 2041) (UniProt P21709). Put plainly: NVS_ENZ_hEphA1: NovaScreen (NVS) Enzymatic Assay for human Ephrin type-A Receptor 1 (EphA1) (AID 2283158).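 Note: activity is signal loss versus DMSO meaning EphA1 kinase inhibition.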 The essentials: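 Cell-free kinase activity with recombinant protein, 1 hour after dosing; product separated by electrophoretic mobility shift, fluorescence read. Primary screen at 25 uM in duplicate; hits run as concentration-response up to 50 uM, relative to DMSO.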

The target in assay [4] is human Janus Kinase 2 (Jak2), JAK2 (gene 3717) (UniProt O60674). Put plainly: NVS_ENZ_hJak2: NovaScreen (NVS) Enzymatic Assay for human Janus Kinase 2 (Jak2) (AID 2283169). The essentials: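 Cell-free recombinant human JAK2 enzyme activity assay, fluorescence/electrophoretic mobility shift read 1 h after dosing. Screened in duplicate at 25 uM, then concentration-response up to 50 uM; activity as signal loss relative to DMSO.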

Assay [5] deals with human Insulin Receptor (InsR), INSR (gene 3643) (UniProt P06213). Put plainly: NVS_ENZ_hInsR: NovaScreen (NVS) Enzymatic Assay for human Insulin Receptor (InsR) (AID 2283168). The essentials: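 Fluorescent substrate phosphorylation by recombinant kinase, product resolved by electrophoretic mobility shift, read 1 h after dosing. Screened in duplicate at 25 uM; hits (e.g., 30% inhibition) run in concentration-response to 50 uM; DMSO as baseline.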

The target of assay [6] is human Aurora Kinase A - serine/threonine-protein Kinase 6 (AurA), AURKA (gene 6790) (UniProt O14965). The assay can be described thus: NVS_ENZ_hAurA: NovaScreen (NVS) Enzymatic Assay for human Aurora Kinase A - serine/threonine-protein Kinase 6 (AurA) (AID 2283142). The essentials: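 Cell-free enzymatic assay with human Aurora A, 1 hour after dosing. Fluorescent substrate turnover detected after electrophoretic mobility shift separation of substrate and product. Screened at 25 uM, actives retested in concentration-response up to 50 uM.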
human Aurora Kinase A - serine/threonine-protein Kinase 6 (AurA), AURKA (gene 6790), sequence (O14965 whole entry, looked up): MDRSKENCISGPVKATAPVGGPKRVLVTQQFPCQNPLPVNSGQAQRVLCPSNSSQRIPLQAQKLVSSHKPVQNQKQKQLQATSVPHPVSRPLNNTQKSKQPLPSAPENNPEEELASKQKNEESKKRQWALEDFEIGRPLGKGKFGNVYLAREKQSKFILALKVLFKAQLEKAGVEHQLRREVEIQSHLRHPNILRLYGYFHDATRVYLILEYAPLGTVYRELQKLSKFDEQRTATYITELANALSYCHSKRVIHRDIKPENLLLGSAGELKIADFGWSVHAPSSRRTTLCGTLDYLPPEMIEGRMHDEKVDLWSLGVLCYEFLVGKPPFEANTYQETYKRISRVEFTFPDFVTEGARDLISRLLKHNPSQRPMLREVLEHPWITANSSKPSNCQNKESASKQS

Assay [7] deals with human Epidermal Growth Factor Receptor (EGFR), EGFR (gene 1956) (UniProt P00533). The assay can be described thus: NVS_ENZ_hEGFR: NovaScreen (NVS) Enzymatic Assay for human Epidermal Growth Factor Receptor (EGFR) (AID 2283151). The essentials:
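Cell-free kinase assay, fluorescence plus electrophoretic mobility shift separating substrate and product, read 1 hour after dosing; loss of signal vs DMSO. Duplicate screen at 25 uM, then concentration-response to 50 uM.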

The target in assay [8] is human Fibroblast Growth Factor Receptor 1 (FGFR1), FGFR1 (gene 2260) (UniProt P11362). The assay can be described thus: NVS_ENZ_hFGFR1: NovaScreen (NVS) Enzymatic Assay for human Fibroblast Growth Factor Receptor 1 (FGFR1) (AID 2283159).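 For AC50: hits lower the signal so potencies describe inhibitors of the kinase.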 The essentials:
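Cell-free recombinant kinase with fluorescent substrate, product separated by electrophoretic mobility shift; read 1 hour after dosing, loss of signal relative to DMSO. Initial screen in duplicate at 25 uM, actives followed in concentration series.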

Assay [9] has as its target human IkappaB Kinase alpha (IKKa), CHUK (gene 1147) (UniProt O15111). Put plainly: NVS_ENZ_hIKKa: NovaScreen (NVS) Enzymatic Assay for human IkappaB Kinase alpha (IKKa) (AID 2283167). The essentials: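 Cell-free recombinant human IKKa with fluorescent substrate, product separated by electrophoretic mobility shift; read 1 hour after dosing. Primary screen duplicate at 25 uM, actives then concentration-response up to 50 uM; loss of signal relative to DMSO.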

In assay [10] the target is human Ephrin type-A Receptor 2 (EphA2), EPHA2 (gene 1969) (UniProt P29317). Put plainly: NVS_ENZ_hEphA2: NovaScreen (NVS) Enzymatic Assay for human Ephrin type-A Receptor 2 (EphA2) (AID 2283155). The essentials: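 Cell-free recombinant EphA2 kinase with specific substrate, 1 h, fluorescence with electrophoretic mobility-shift separation of substrate and product. Primary screen at 25 uM in duplicate; hits retested in singleton concentration-response up to 50 uM, referenced to DMSO.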

Assay [11] concerns the target Protein deacetylase HDAC6 (Homo sapiens) (UniProt Q9UBN7). Put plainly: NVS_ENZ_hHDAC6: NovaScreen (NVS) Enzymatic Assay for human Histone Deacetylase 6 (HDAC6) (AID 2283164). The essentials: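 Recombinant human HDAC6 with fluorescent substrate, 1 h; product separated from substrate by electrophoretic mobility shift. Primary screen in duplicate at 25 uM; actives retested singly in concentration-response up to 50 uM, fitted relative to DMSO.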

The next assay has as its target CDK2 (gene 1017) (UniProt P24941). Put plainly: NVS_ENZ_hCDK2: NovaScreen (NVS) Enzymatic Assay for human Cyclin-Cependent Kinase 2 (CDK2) (AID 2283144). The essentials:
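Cell-free recombinant human CDK2 with fluorescent substrate, product separated by electrophoretic mobility shift; 1 hr read. Primary screen at 25 uM in duplicate, actives retested in concentration-response up to 50 uM; loss of signal versus DMSO.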

Assay [12] concerns the target human Caspase 8 (CASP8), CASP8 (gene 841) (UniProt Q14790). The assay can be described thus: NVS_ENZ_hCASP8: NovaScreen (NVS) Enzymatic Assay for human Caspase 8 (CASP8) (AID 2283146). The essentials: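 E. coli-expressed enzyme was used in a cell-free fluorogenic substrate assay read 1 h after dosing. Loss of signal was scored relative to DMSO, and the primary screen was run in duplicate at 25 uM.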

For assay [13], the target named is human Casein Kinase 1-delta (CK1D), CSNK1D (gene 1453) (UniProt P48730). Put plainly: NVS_ENZ_hCK1D: NovaScreen (NVS) Enzymatic Assay for human Casein Kinase 1-delta (CK1D) (AID 2283148). The essentials:
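Recombinant human CK1-delta, cell-free; fluorescent substrate with electrophoretic mobility-shift separation of product, read 1 h after dosing. Single 25 uM duplicate screen, then concentration-response up to 50 uM; loss of signal vs DMSO.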

Assay [14] concerns the target human FYN Proto-Oncogene, Src family Tyrosine Kinase (Fyn), FYN (gene 2534) (UniProt P06241). The assay can be described thus: NVS_ENZ_hFyn: NovaScreen (NVS) Enzymatic Assay for human FYN Proto-Oncogene, Src family Tyrosine Kinase (Fyn) (AID 2283161). The essentials: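 Recombinant enzyme with fluorescent substrate, product separated by electrophoretic mobility shift; read 1 h after dosing. Duplicate 25 uM single-point screen, actives retested in concentration series; loss of signal vs DMSO.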

Assay [15] addresses Glycogen synthase kinase-3 beta (Homo sapiens) (UniProt P49841). Put plainly: NVS_ENZ_hGSK3b: NovaScreen (NVS) Enzymatic Assay for human Glycogen Synthase Kinase-3 beta (GSK3b) (AID 2283165). The essentials: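 Recombinant enzyme with specific fluorescent substrate, 1 h, product separated by electrophoretic mobility shift. Primary duplicate screen at 25 uM; actives (e.g. 30% inhibition) followed in singleton concentration-response to 50 uM. Signal loss fitted versus DMSO.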

For assay [16], the target named is human Colony Stimulating Factor 1 Receptor (CSF1R), CSF1R (gene 1436) (UniProt P07333). The assay can be described thus: NVS_ENZ_hCSF1R: NovaScreen (NVS) Enzymatic Assay for human Colony Stimulating Factor 1 Receptor (CSF1R) (AID 2283150). The essentials:
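Cell-free recombinant human CSF1R kinase with fluorescent substrate, product separated by electrophoretic mobility shift; read 1 h after dosing. Primary screen at 25 uM in duplicate, actives then in concentration-response up to 50 uM, relative to DMSO.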

Assay [17] concerns the target human Elastase, ELANE (gene 1991) (UniProt P08246). Put plainly: NVS_ENZ_hElastase: NovaScreen (NVS) Enzymatic Assay for human Elastase (AID 2283153). The essentials: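 Cell-free elastase from human neutrophils, 1.5 h after dosing, activity read by absorbance. Primary screen in duplicate at 25 uM; hits (e.g., 30% inhibition) rerun in singleton concentration-response up to 50 uM, fitted versus DMSO.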

Assay [18] has as its target human Ephrin type-B Receptor 2 (EphB2), EPHB2 (gene 2048) (UniProt P29323). The assay can be described thus: NVS_ENZ_hEphB2: NovaScreen (NVS) Enzymatic Assay for human Ephrin type-B Receptor 2 (EphB2) (AID 2283156). The essentials:
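Recombinant kinase with fluorescent substrate, product separated by electrophoretic mobility shift, read 1 h after dosing. Duplicate 25 uM screen, then singleton concentration-response to 50 uM max; loss of signal versus DMSO.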

Molecules are shown by their SMILES. Results filed as inconclusive are left out. Calls of active or inactive are those of the source. Rule for the calls: active = hit-call score of the fitted dose curve at least 0.9, where 1 is the maximum; inconclusive = response in the unintended direction; inactive = score below 0.9.

human Epidermal Growth Factor Receptor (EGFR), EGFR (gene 1956), sequence (P00533 whole entry, looked up): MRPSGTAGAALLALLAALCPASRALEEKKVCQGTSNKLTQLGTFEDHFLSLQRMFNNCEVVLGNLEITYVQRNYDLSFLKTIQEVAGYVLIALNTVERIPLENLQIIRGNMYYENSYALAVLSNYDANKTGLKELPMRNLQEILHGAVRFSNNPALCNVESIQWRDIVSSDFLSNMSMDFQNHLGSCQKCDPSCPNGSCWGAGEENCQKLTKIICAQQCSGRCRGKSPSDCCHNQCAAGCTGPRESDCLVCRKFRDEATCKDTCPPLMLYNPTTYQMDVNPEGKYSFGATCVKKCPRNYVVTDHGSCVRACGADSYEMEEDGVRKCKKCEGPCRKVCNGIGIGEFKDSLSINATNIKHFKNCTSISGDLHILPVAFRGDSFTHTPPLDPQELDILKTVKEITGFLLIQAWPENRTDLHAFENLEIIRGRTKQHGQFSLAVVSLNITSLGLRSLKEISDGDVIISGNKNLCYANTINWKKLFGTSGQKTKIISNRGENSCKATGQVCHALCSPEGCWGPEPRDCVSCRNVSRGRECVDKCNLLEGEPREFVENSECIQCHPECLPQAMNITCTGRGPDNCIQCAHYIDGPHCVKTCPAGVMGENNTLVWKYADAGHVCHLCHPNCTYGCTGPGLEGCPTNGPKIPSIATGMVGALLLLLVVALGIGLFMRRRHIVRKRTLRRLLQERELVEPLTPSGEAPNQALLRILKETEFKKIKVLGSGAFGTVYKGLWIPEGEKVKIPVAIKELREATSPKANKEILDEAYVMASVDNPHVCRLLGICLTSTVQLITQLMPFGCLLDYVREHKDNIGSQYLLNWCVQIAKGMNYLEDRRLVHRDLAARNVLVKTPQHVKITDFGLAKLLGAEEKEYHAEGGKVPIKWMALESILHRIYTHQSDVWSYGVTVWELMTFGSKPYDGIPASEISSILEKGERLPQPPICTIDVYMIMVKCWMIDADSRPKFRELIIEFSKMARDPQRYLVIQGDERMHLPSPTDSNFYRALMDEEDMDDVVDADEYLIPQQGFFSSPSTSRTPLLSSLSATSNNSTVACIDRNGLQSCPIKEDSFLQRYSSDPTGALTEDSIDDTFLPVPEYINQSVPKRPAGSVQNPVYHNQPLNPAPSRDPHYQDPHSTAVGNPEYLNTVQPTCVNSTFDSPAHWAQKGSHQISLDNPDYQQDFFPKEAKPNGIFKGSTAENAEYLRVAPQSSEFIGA
human Ephrin type-A Receptor 1 (EphA1), EPHA1 (gene 2041), sequence (P21709 whole entry, looked up): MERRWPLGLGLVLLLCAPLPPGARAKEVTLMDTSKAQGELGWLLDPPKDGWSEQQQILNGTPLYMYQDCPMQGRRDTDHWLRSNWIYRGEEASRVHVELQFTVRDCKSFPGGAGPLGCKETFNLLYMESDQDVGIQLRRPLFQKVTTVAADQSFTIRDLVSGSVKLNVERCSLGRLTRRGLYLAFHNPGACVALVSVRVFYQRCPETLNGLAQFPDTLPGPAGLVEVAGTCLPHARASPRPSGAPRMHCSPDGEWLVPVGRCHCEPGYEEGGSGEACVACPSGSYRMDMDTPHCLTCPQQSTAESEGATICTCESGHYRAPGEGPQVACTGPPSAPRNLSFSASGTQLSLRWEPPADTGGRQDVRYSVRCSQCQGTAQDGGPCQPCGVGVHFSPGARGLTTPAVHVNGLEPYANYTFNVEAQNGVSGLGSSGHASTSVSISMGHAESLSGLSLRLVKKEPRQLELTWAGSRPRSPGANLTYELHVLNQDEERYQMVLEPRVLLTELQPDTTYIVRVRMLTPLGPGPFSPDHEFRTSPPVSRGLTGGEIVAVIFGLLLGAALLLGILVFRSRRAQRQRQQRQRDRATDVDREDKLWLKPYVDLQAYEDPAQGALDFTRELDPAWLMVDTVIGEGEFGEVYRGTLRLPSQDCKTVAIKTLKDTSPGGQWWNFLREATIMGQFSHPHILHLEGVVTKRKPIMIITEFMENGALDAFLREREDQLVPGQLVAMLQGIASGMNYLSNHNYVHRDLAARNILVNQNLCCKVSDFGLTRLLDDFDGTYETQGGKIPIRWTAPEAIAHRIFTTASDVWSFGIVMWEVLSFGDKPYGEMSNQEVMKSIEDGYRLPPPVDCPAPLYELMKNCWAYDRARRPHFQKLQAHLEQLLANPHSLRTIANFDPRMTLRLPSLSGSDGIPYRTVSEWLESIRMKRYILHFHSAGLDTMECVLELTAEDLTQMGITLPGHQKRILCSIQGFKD
human Fibroblast Growth Factor Receptor 1 (FGFR1), FGFR1 (gene 2260), sequence (P11362 whole entry, looked up): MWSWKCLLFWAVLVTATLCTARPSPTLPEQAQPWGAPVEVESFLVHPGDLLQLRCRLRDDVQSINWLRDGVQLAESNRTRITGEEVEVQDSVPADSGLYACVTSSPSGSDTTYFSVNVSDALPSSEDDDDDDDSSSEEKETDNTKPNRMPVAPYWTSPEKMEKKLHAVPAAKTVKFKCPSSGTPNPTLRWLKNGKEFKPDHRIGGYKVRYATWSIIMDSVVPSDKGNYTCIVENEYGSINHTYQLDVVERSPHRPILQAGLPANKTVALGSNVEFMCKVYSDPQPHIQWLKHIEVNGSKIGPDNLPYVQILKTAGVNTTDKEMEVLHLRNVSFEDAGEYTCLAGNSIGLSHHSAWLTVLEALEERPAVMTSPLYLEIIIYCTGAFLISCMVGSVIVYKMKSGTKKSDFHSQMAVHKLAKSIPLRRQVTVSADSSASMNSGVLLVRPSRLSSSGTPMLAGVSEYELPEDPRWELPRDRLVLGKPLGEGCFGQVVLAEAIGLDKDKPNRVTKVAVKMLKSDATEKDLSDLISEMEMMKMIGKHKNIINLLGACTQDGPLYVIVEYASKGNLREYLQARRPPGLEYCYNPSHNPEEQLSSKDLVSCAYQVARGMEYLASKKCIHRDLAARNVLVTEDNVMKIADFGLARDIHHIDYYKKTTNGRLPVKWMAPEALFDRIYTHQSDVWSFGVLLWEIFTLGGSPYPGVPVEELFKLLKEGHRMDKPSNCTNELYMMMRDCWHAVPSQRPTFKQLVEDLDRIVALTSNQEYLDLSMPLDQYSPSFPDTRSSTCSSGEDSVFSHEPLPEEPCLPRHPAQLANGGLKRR
human IkappaB Kinase alpha (IKKa), CHUK (gene 1147), sequence (O15111 whole entry, looked up): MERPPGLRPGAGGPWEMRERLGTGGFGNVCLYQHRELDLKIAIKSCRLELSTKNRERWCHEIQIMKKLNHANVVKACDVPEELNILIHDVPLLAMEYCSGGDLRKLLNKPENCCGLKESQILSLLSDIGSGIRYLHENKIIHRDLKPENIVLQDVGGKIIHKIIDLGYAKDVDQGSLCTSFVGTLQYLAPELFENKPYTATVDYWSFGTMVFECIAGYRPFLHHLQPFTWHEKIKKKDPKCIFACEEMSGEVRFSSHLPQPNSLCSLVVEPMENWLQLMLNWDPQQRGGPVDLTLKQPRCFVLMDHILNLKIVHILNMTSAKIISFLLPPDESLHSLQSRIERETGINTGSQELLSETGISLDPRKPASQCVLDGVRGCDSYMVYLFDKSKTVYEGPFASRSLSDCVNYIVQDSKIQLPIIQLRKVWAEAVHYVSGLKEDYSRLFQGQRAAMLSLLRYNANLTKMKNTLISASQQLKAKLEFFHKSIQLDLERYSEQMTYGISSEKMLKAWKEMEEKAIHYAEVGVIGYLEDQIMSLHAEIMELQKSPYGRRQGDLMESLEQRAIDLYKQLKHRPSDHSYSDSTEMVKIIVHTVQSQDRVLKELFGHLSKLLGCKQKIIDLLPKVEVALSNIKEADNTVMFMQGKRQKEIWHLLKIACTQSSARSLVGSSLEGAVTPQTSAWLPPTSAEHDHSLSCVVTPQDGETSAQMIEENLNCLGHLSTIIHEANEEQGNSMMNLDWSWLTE
human Casein Kinase 1-delta (CK1D), CSNK1D (gene 1453), sequence (P48730 whole entry, looked up): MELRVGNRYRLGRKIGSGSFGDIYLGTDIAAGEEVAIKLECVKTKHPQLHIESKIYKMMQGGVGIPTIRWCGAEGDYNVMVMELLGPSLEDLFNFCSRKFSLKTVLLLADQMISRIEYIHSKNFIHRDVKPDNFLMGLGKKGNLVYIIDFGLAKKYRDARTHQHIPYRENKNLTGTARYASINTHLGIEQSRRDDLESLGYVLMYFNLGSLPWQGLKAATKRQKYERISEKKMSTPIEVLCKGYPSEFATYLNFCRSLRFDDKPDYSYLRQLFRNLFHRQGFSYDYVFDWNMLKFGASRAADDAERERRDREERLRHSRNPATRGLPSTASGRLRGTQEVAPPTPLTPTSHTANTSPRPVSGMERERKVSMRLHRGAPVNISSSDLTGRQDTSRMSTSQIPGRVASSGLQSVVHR
human Elastase, ELANE (gene 1991), sequence (P08246 whole entry, looked up): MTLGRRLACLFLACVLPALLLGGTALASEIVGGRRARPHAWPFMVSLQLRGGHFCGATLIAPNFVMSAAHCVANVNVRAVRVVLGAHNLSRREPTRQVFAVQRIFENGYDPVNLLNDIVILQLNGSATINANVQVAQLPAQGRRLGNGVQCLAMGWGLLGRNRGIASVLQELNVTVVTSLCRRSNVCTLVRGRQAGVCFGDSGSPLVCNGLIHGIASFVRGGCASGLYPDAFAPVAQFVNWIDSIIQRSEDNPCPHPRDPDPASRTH

For `CCOC(=O)C(SP(=S)(OC)OC)c1ccccc1` (stereo not given), the half-maximal activity concentration (AC50) in [1] is 18.7 µM (active); in assay [2] it was 4.29 µM (active).

Regarding `Cc1cc(C(C)(C)c2ccc(O)c(C)c2)ccc1O`, in assay [1], the concentration at half-maximal activity (AC50) is 12.5 µM (active).

In the case of `CC1CC(=O)O1` (stereo not given), in assay [3], the compound was called inactive.

On to `CC(C)[N+](=O)[O-]`, for which the compound was called inactive in assay [3].

In the case of `CN(C)C(=S)S`, the concentration at half-maximal activity (AC50) in assay [1] was 8.6 µM (active). In addition, the result in assay [4] was inactive.

For `Cc1cc(C)cc(C)c1`, the compound was classed as inactive in assay [5].

As to `O=c1oc2ccccc2c(O)c1C(CC(O)c1ccc(-c2ccc(Br)cc2)cc1)c1ccccc1` (stereo not given), in assay [1], the AC50 was 9.57 µM (active). Besides, the call in assay [3] was inactive.

For the compound `Clc1cccc(Cl)c1Cl`, the compound was called inactive in [6], in assay [7], in assay [3], in [8] and in assay [9].

Consider `CCCCCCCCCCCCOS(=O)(=O)O`, for which the AC50 is 28.5 µM (active) in assay [6], 36.5 µM (active) in [7], 40.8 µM (active) in assay [10] and 13.9 µM (active) in [8]. The compound was classed as inactive in [11].

Consider `OC[P+](CO)(CO)CO`, for which the compound was classed as inactive in [3].

`Nc1c(Oc2ccccc2)cc(O)c2c1C(=O)c1ccccc1C2=O`: the compound was classed as inactive in [3].

For the compound `CNC(=O)CSP(=O)(OC)OC`, in assay [3], the outcome was inactive.

On to `CC(C)O.CC(C)O.OCCN(CCO)CCO.OCCN(CCO)CCO.[Ti]`, for which the half-maximal activity concentration (AC50) in assay [6] is 4.96 µM (active); with CDK2 (gene 1017), 0.003 µM (active); in assay [12], 1.13 µM (active); in assay [13] it was 10.8 µM (active); in assay [1], 10.3 µM (active); in [8], 1.9 µM (active). In addition, the results for the concentration at half-maximal activity (AC50) in assay [14] and in [15] were 0.0034 µM (active) and 0.00229 µM (active), respectively. Also, in assay [3], the compound was called inactive.

In the case of `CCCCCCCCCCCCc1cccc(S(=O)(=O)O)c1`, the AC50 in [6] was 16.1 µM (active); in assay [13] it was 28.6 µM (active); in [16], 17.3 µM (active); in [7], 19.6 µM (active); in [1] it was 16.8 µM (active); in assay [17], 26.7 µM (active). For the same compound, the AC50 is 32.9 µM (active) in [3]; 11.4 µM (active) in [8]; 13.7 µM (active) in [11]; 25.3 µM (active) in [15]; 40.9 µM (active) in assay [9]. Further, in assay [18], the outcome was inactive.

As for `c1ccc(-c2cccc(-c3ccccc3)c2)cc1`, the AC50 in assay [3] is 2.51 µM (active).
